DAX1 inh-1: inhibits human nuclear receptor DAX1; P51843; HEK293 Gal4-DAX1 luciferase reporter, luminescence; inhibition, % at 6.75 µM; actives 0.99% (n = 340,000); AID 504766;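 active = inhibition above the mean over all tested compounds plus 3 SD, cut at about 4.2% in these data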;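 note: inhibition shows as a rise in luminescence from relieved DAX1 repression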
Target sequence (P51843 207-470 limits assumed): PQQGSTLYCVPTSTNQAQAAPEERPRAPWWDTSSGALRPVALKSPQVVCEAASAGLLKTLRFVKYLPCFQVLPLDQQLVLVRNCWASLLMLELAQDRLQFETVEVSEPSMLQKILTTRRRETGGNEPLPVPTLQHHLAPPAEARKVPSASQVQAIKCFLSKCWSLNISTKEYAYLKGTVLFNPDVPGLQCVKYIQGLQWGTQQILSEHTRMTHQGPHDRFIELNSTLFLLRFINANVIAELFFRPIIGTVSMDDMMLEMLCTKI
AHR activator: activators of human aryl hydrocarbon receptor; AHR-responsive luciferase reporter cells, luminescence; AID 2796; actives 2.5% (n = 320,000); P35869; activation, % at 5 µM; in the data active = activation above about 47%
hgDAF-12 ag: hgDAF-12 agonism, primary luciferase screen | HEK293 GAL4-hgDAF12 UAS-luciferase reporter, agonist luminescence; normalized to butyrate control | activation, % at 6.8 µM | actives 1.8% (n = 370,000) | AID 687014;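 active = activation above a cutoff set at the mean of all screened compounds plus 3 SD, cut at about 10% in these data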
hcDAF12 agonist: activators of H. contortus DAF-12 nuclear receptor; HEK293 hcDAF-12 lit1-tk-luc reporter, luminescence; 0% DMSO, 100% Δ7-dafachronic acid; activation, % at 6.8 µM; actives 1.4% (n = 370,000);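 active = activation above the mean of all tested compounds plus 3 SD, cut at about 5.5% in these data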
DAX1 inh-2: blocks DAX1 repression of SF-1 activated StAR promoter | inhibition, % at 6.8 µM | HEK293T StAR-luciferase reporter, SF-1/DAX-1 repression relief | actives 1.1% (n = 370,000);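 active = inhibition above the mean over all tested compounds plus 3 SD, cut at about 3.6% in these data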;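 note: higher inhibition means more luminescence from relief of DAX-1 repression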
ssDAF-12 act: activates DAF-12 receptor from parasite S. stercoralis. activation, % at 6.8 µM. HEK293 ssDAF-12/GRIP1 lit1-tk-luc reporter, luminescence; % of 3 µM dafachronic acid response. actives 1% (n = 370,000). AID 652126;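 active = activation above the mean over all tested compounds plus 3 SD, cut at about 0.9% in these data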
DAX1 inh confirm: confirmation of human DAX1 (NR0B1) inhibitors; shares compounds with DAX1 inh-2; HEK293T StAR-promoter luciferase reporter, SF-1/DAX-1 repression; inhibition, % at 6.8 µM; actives 87% (n = 2,400);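 active = inhibition above the average of every tested compound plus 3 SD, cut at about 3.8% in these data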;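 note: active compounds raise luminescence by relieving repression of the StAR reporter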
SF1 AF2mut Luc: counter-screen for DAX1 inhibitors: nonselective inhibitors with SF-1 AF2 mutant. inhibition, % at 6.8 µM. actives 78% (n = 2,400). shares compounds with DAX1 inh-2. HEK293 StAR-luciferase, luminescence;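 active = inhibition above the mean of all tested compounds plus 3 SD, cut at about 3% in these data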
LXRb hcDAF ctr: activates human LXR-beta, counter-screen for hcDAF-12 agonists. HEK293 Gal4-LXR tk-luc reporter, luminescence, 24 h; normalized: DMSO 0%, positive control 100%. shares compounds with hcDAF12 agonist. 3,400 tested, under 10 active. AID 743027. activation, % at 6.8 µM;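 active = mean percent activation of the reporter above a cutoff set as the average over tested compounds plus their standard deviation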
Target sequence (P55055 whole entry, looked up, the tested form may be a part): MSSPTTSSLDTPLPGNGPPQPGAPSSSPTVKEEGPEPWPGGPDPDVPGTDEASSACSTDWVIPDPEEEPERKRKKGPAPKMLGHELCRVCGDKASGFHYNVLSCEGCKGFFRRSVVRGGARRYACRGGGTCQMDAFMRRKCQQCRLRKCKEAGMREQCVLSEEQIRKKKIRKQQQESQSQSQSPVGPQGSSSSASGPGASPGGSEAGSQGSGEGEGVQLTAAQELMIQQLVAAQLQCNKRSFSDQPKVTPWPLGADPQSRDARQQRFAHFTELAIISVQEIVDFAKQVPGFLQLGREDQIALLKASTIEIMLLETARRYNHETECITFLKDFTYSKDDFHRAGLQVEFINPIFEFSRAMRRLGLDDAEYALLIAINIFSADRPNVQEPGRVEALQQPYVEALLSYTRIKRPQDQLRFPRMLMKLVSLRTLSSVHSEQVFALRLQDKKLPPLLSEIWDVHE
hcDAF12 conf: confirmation of H. contortus DAF-12 agonists. activation, % at 6.8 µM. HEK293 hcDAF-12 lit1-tk-luc reporter, luminescence; % of Δ7-dafachronic acid response. actives 61% (n = 3,400). shares compounds with hcDAF12 agonist. AID 743032;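 active = mean activation across triplicate tests above the threshold derived from the earlier primary screen, cut at about 5.5% in these data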
Each line names hits and unclear results; the compound was inactive in the other large screens (follow-up assays come after a bar, where shown). The list is not random: actives were taken first. Their share in the collection is about 5.7%.

COC(=O)CNc1c(-c2ccccn2)nc2ccc(Br)cn12	AHR activator 61.9, hcDAF12 agonist 7.8, DAX1 inh-2 4.9 | DAX1 inh confirm 11.6 | SF1 AF2mut Luc 6.2 | LXRb hcDAF ctr inactive | hcDAF12 conf 6.2
N#C/C(=C\c1ccc[nH]1)C(=O)Nc1ccccc1F	hgDAF-12 ag 12.3, hcDAF12 agonist 12.0, DAX1 inh-2 7.4, ssDAF-12 act 4.3 (no result: AHR activator) | DAX1 inh confirm 9.5 | SF1 AF2mut Luc 7.0 | LXRb hcDAF ctr inactive | hcDAF12 conf 8.6
CC1=C(C(=O)NC(C)c2ccccc2)C2(CCC(C)CC2)OC1=O (configuration not stated)	none
Fc1ccc(-c2cn3cc(C(F)(F)F)cc(Cl)c3n2)cc1	DAX1 inh-1 4.9, hgDAF-12 ag 11.9, hcDAF12 agonist 18.9, DAX1 inh-2 6.0, ssDAF-12 act 3.7 | DAX1 inh confirm 17.2 | SF1 AF2mut Luc 8.8 | LXRb hcDAF ctr inactive | hcDAF12 conf 22.5
Cc1ccc(C)c(NC(=O)c2ccc3ccccc3n2)c1	hgDAF-12 ag 10.9, hcDAF12 agonist 16.5, DAX1 inh-2 5.0, ssDAF-12 act 2.6 | DAX1 inh confirm 14.6 | SF1 AF2mut Luc 10.0 | LXRb hcDAF ctr inactive | hcDAF12 conf 22.1
C(=Cc1c[nH]c2ccccc12)c1ccc2ccccc2n1	hgDAF-12 ag 17.7, hcDAF12 agonist 20.4, DAX1 inh-2 8.1, ssDAF-12 act 5.2 (no result: AHR activator) | DAX1 inh confirm 8.0 | SF1 AF2mut Luc inactive | LXRb hcDAF ctr inactive | hcDAF12 conf 12.3
Cc1ccc(C(=O)Nc2cnc3ccccc3c2)cc1	none
N#Cc1cccc(NCC(=O)Nc2ccc3c(c2)OCCO3)c1	hgDAF-12 ag 13.2, hcDAF12 agonist 7.8, DAX1 inh-2 5.2, ssDAF-12 act 1.4 | DAX1 inh confirm 11.2 | SF1 AF2mut Luc 4.1 | LXRb hcDAF ctr inactive | hcDAF12 conf 7.6
O=C(Nc1ccc2c(c1)OCCO2)Nc1ccc2c(c1)OCO2	hgDAF-12 ag 21.9, hcDAF12 agonist 9.2, DAX1 inh-2 5.4, ssDAF-12 act 3.1 | DAX1 inh confirm 13.6 | SF1 AF2mut Luc 6.7 | LXRb hcDAF ctr inactive | hcDAF12 conf 9.1
CC(=O)C(C)Oc1ncn(-c2ccccc2)n1 (configuration not stated)	none
CCc1ccc(NCc2nc3ccccc3c(=O)[nH]2)cc1	hgDAF-12 ag 15.1, hcDAF12 agonist 11.0, DAX1 inh-2 5.1, ssDAF-12 act 2.4 | DAX1 inh confirm 14.3 | SF1 AF2mut Luc 9.3 | LXRb hcDAF ctr inactive | hcDAF12 conf 7.6
COc1ccccc1C(=O)C1CCCN(C(=O)CSc2ccccn2)C1 (configuration not stated)	none
Cc1nnc(C)n1/N=C/c1ccc(O)cc1	none
COc1ccc(-c2cc(=O)c3ccccc3s2)cc1	AHR activator 94.1, hgDAF-12 ag 21.7, hcDAF12 agonist 15.6, DAX1 inh-2 6.9, ssDAF-12 act 0.9 | DAX1 inh confirm 16.8 | SF1 AF2mut Luc 11.1 | LXRb hcDAF ctr inactive | hcDAF12 conf 10.2
OCCNc1nc(Nc2ccccc2C(F)(F)F)nc(N2CCCC2)n1	none
CC(=O)Nc1ccc(S(=O)(=O)N2CCSC2c2ccco2)cc1 (configuration not stated)	none
COc1ccc(CC(=O)Nc2ccc(-c3noc(-c4cccc(OC)c4)n3)cc2)cc1	none
CN(C)CCN(C(=O)c1cccs1)c1nc2cc3c(cc2s1)OCCO3	hcDAF12 agonist 7.0, DAX1 inh-2 5.1, ssDAF-12 act 1.4 | DAX1 inh confirm 4.7 | SF1 AF2mut Luc 5.0 | LXRb hcDAF ctr inactive | hcDAF12 conf inactive
CN1/C(=C\C(=O)CN2C(=O)NC3(CCCCCC3)C2=O)C(C)(C)c2ccccc21	none
O=C(COC(=O)c1ccccc1O)Nc1ccc2ccccc2c1	none
CN(C)c1ccc(-c2nc3ccccc3c(=O)[nH]2)cc1	hgDAF-12 ag 14.6, hcDAF12 agonist 10.5, DAX1 inh-2 5.0 | DAX1 inh confirm 15.4 | SF1 AF2mut Luc 4.5 | LXRb hcDAF ctr inactive | hcDAF12 conf 12.4
Cc1ccc2nc(SCC(=O)NCC3CCCO3)c(C#N)cc2c1 (configuration not stated)	none
Cc1ccc(NC(=O)CNC(=O)c2sc3ccccc3c2Cl)nc1	hcDAF12 agonist 7.0, DAX1 inh-2 4.6 | DAX1 inh confirm 4.8 | SF1 AF2mut Luc 3.4 | LXRb hcDAF ctr inactive | hcDAF12 conf inactive
NC(=O)c1ccc(NC(=S)NCc2ccco2)cc1	none
C(=Cc1c[nH]c2ccccc12)c1nccc2ccccc12	hgDAF-12 ag 22.8, hcDAF12 agonist 23.7, DAX1 inh-2 14.6, ssDAF-12 act 4.1 (no result: AHR activator) | DAX1 inh confirm 13.8 | SF1 AF2mut Luc 7.1 | LXRb hcDAF ctr inactive | hcDAF12 conf 18.3
COc1ccc(-c2nc3ccccc3s2)cc1	hgDAF-12 ag 12.6, hcDAF12 agonist 12.2, DAX1 inh-2 6.1 (no result: AHR activator) | DAX1 inh confirm 13.7 | SF1 AF2mut Luc 3.6 | LXRb hcDAF ctr inactive | hcDAF12 conf 12.9
CCN1CCN(C(=S)c2ccc(Br)cc2)CC1	none
COc1ccc(CNC(=O)C(C)Sc2ccc(C)cc2)cc1 (configuration not stated)	none
NC(=O)c1ccccc1OCC(=O)Nc1ccc(Cl)c(Cl)c1	DAX1 inh-1 5.8, hgDAF-12 ag 18.1, hcDAF12 agonist 10.5, DAX1 inh-2 6.9, ssDAF-12 act 2.2 | DAX1 inh confirm 20.6 | SF1 AF2mut Luc 8.9 | LXRb hcDAF ctr inactive | hcDAF12 conf 10.8
O=C(NC1CCS(=O)(=O)C1)Oc1ccccc1 (configuration not stated)	none
Cc1ccc(NC(=O)Nc2ccc3c(c2)OCO3)cc1F	hgDAF-12 ag 10.7, hcDAF12 agonist 8.0, DAX1 inh-2 7.5 | DAX1 inh confirm 11.9 | SF1 AF2mut Luc 9.6 | LXRb hcDAF ctr inactive | hcDAF12 conf inactive
Cc1ccc(CSc2nc3ccncc3[nH]2)cc1	hgDAF-12 ag 18.2, hcDAF12 agonist 11.1, DAX1 inh-2 12.6, ssDAF-12 act 1.4 | DAX1 inh confirm 16.3 | SF1 AF2mut Luc 9.6 | LXRb hcDAF ctr inactive | hcDAF12 conf 10.4
COc1ccc(C(C#N)c2nc3ccccc3nc2Cl)cc1 (configuration not stated)	none (no result: AHR activator)
COc1ccc2nc(C)cc(SCC(=O)Nc3c(C)cc(C)cc3C)c2c1	none
CCCn1c(SCc2ccccn2)nc2c1c(=O)n(C)c(=O)n2C	none
Clc1ccc2nc(-c3ccccc3)c(CN3CCOCC3)n2c1	none
